Six1-Eya2 blk: inhibitors of human Six1/Eya2 interaction. Q15475+O00167. AlphaScreen GST-Six1/His-Eya2 binding, biochemical; active compounds read low. activity change, % (no concentration beside the values). 360,000 tested, 0.56% active; also: % is scaled to controls: 0 for no effect and ±100 for the full control effect
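Homogeneous AlphaScreen proximity assay pairing GST-Six1 with His-tagged Eya2 (added as 5X mix: 250 nM and 500 nM) in 50 mM Tris pH 8.0, 300 mM NaCl, 1 mM TCEP. Glutathione donor and nickel acceptor beads; 1 h, 37 °C, dark.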
RGS4 inhibitor: blocks human RGS4-accelerated GTP hydrolysis; P49798; Transcreener GDP fluorescence polarization, RGS4-accelerated GTP hydrolysis; Potency, µM (doses to about 114 µM), for inactives: at the top dose activity change, negative = inhibition, hits mostly inhibitors; 390,000 tested, 0.039% active; active = well fitted curve in the direction sought with a large enough effect; inconclusive = small, poorly fitted or top-dose-only effect, or another doubt; inactive = no such curve, though single readings can be large; an effect the other way counts as inactive or inconclusive; also: potency is read from the fitted curve at half-maximal effect; % is scaled to controls: 0 for no effect and ±100 for the full control effect; nearly all actives have a fitted effect of over 75% in size
Target sequence (P49798 whole entry, looked up): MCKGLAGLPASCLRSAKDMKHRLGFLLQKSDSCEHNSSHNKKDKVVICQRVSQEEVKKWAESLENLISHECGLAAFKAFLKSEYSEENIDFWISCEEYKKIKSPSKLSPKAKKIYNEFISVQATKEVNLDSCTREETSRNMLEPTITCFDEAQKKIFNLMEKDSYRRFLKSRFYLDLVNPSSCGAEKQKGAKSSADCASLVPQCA
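MLSMR compounds (23 nl, pin-transferred) preincubated 10 min at room temperature with a 500nM (2x) first reagent, then RGS4 at 900nM (2x) plus Transcreener GDP mix added; fluorescence polarization (620/688 nm) read before and after 90 min at 30 °C.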
pAkt inh: inhibitors of Akt phosphorylation; 360,000 tested, 0.32% active; AID 651550; activity change, % for hits at 50 µM; Neuro2A IGF-stimulated pAkt S473 HTRF, 20 min; active compounds read low; in the data active = activity change below about -80%; inconclusive = mostly about -51% to -80%; also: % is scaled to controls: 0 for no effect and ±100 for the full control effect
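Single-point screen (50 µM final compound) in Neuro2A cells stimulated 20 min with 6 nM IGF at 37 deg C. After lysis, Ser473-phosphorylated Akt read by HTRF (ex 330 nm, em 615/665 nm) as the 665/615 ratio.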
CtBP-E1A blk: blocks the CtBP interaction with E1A; AlphaScreen GST-E1A/His-CtBP binding, 1536-well; active compounds read low; activity change, % (concentration not given with the values); 340,000 tested, 0.49% active; AID 651724; also: % is scaled to controls: 0 for no effect and ±100 for the full control effect
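AlphaScreen with 125 nM GST-E1A and 125 nM His-CtBP (5X stocks) in Tris pH 8.0, 300 mM NaCl, BSA, Tween 20, TCEP. Compounds preincubated 2 h at 37 deg C, then glutathione donor/nickel acceptor beads added for 1 h at 37 deg C in dark.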
GRP78 ERSR act: ER stress response induction in glioma | U87-MG GRP78 promoter luciferase reporter, 16 h | Potency, µM, for inactives: at the highest dose activation, most hits filed as activators | 420,000 tested, 0.02% active | AID 602332; active = well fitted curve in the direction sought with a large enough effect; inconclusive = small, poorly fitted or top-dose-only effect, or another doubt; inactive = no such curve, though single readings can be large; an effect the other way counts as inactive or inconclusive; also: potency is read from the fitted curve at half-maximal effect; series mostly up to about 76 µM; % of control where 0% means no effect; nearly all actives have a fitted effect of over 35% in size
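ERSR induction read as luciferase luminescence (Bright-Glo, 10 min at room temperature) in stably transfected human U87-MG glioma cells exposed to compounds for 16 h, using GRP78 as sensor.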
* = called active by the depositor; [ ] = remark or other dose. Shown are actives, neighbours in structure and some others; about 0.88% of the full set was active somewhere. Rule as the data show it, unless noted: active = activity change below about -65%; inconclusive = mostly about -30% to -63%; inactive = weaker than that.

Results for CSCSC1=C(C#N)C(c2ccccc2Cl)C(C(C)=O)=C(C)N1 (stereo not given) ?
Six1-Eya2 blk: 1; RGS4 inhibitor: -44%; pAkt inh: -106%*; CtBP-E1A blk: -6; GRP78 ERSR act: -3%

How did CCOc1ccc(CCNC(=O)C(O)c2ccccc2)cc1 (stereo not given) do in these assays?
Six1-Eya2 blk: 5; RGS4 inhibitor: -7%[11.4 µM]; pAkt inh: inactive; CtBP-E1A blk: 8; GRP78 ERSR act: 1%

What do the screens show for `COc1cc(OC)c(OC)cc1/C=N/NC(=O)c1ccc(=O)n(C)c1`?
Six1-Eya2 blk: -3; RGS4 inhibitor: 3%; pAkt inh: inactive; CtBP-E1A blk: -1; GRP78 ERSR act: -5%

What do the screens show for `Cc1cc(=O)[nH]c(N/N=C/c2ccc(O)c(O)c2)n1`?
Six1-Eya2 blk: inconclusive; RGS4 inhibitor: 8%; pAkt inh: inactive; CtBP-E1A blk: inconclusive; GRP78 ERSR act: -5%

How did O=C(Nc1cccc(C(F)(F)F)c1)Oc1ccc(Cl)c2cccnc12 do in these assays?
Six1-Eya2 blk: -70*; RGS4 inhibitor: 10%; pAkt inh: inactive; CtBP-E1A blk: -96*; GRP78 ERSR act: -8%

How did CC(C)(C)c1cc(C(=O)NCc2ccccc2)ccn1 do in these assays?
Six1-Eya2 blk: 1; RGS4 inhibitor: -41%; pAkt inh: -88%*; CtBP-E1A blk: 9; GRP78 ERSR act: -1%

Results for COC(=O)/C(=C1/Oc2ccc(C(C)(C)C)cc2S1)C(F)(F)F ?
Six1-Eya2 blk: 8; RGS4 inhibitor: 21%; pAkt inh: inactive; CtBP-E1A blk: 1; GRP78 ERSR act: -3%

How did COc1ccc(C(NC(=O)C(C)C)c2ccc3cccnc3c2O)cc1 (stereo not given) do in these assays?
Six1-Eya2 blk: -89*; RGS4 inhibitor: 10%; pAkt inh: inactive; CtBP-E1A blk: -93*; GRP78 ERSR act: -1%

Results for CCN(CC)c1ccc2c(-c3ccc(S(=O)(=O)O)cc3S(=O)(=O)[O-])c3ccc(=[N+](CC)CC)cc-3oc2c1 ?
Six1-Eya2 blk: -67*; RGS4 inhibitor: inconclusive; pAkt inh: inactive; CtBP-E1A blk: inconclusive; GRP78 ERSR act: -11%

How did CCCC(=O)NC(c1ccc(OC)c(OC)c1)c1cc(Cl)c2cccnc2c1O (stereo not given) do in these assays?
Six1-Eya2 blk: -72*; RGS4 inhibitor: -25%; pAkt inh: inactive; CtBP-E1A blk: -79*; GRP78 ERSR act: -1%

How did CCCC(=O)NC(c1ccc(C(C)C)cc1)c1ccc2cccnc2c1O (stereo not given) do in these assays?
Six1-Eya2 blk: inconclusive; RGS4 inhibitor: 14%[56.9 µM]; pAkt inh: inactive; CtBP-E1A blk: -65*; GRP78 ERSR act: -5%

Results for CC1OC(CC(=O)O)CC2=C1C(=O)c1c(O)cccc1C2=O (stereo not given) ?
Six1-Eya2 blk: -89*; RGS4 inhibitor: -135%; pAkt inh: inactive; CtBP-E1A blk: 1; GRP78 ERSR act: -14%

How did Cc1ccc(C)c(NC(=O)c2cc3c([nH]c4ccccc43)c(C)n2)c1 do in these assays?
Six1-Eya2 blk: 5; RGS4 inhibitor: 6%; pAkt inh: -101%*; CtBP-E1A blk: -2; GRP78 ERSR act: -3%

What do the screens show for `Cc1ccccc1NC(=S)c1nc2ccccc2[nH]1`?
Six1-Eya2 blk: -90*; RGS4 inhibitor: -17%; pAkt inh: inactive; CtBP-E1A blk: -84*; GRP78 ERSR act: 4%

Results for CN(C)CCNc1ccc2nnn3c4ccc(O)cc4c(=O)c1c23 ?
Six1-Eya2 blk: -77*; RGS4 inhibitor: -26%; pAkt inh: inactive; CtBP-E1A blk: 0; GRP78 ERSR act: 2%

What do the screens show for `CCOc1cc(-c2cc(-c3ccc(C)cc3)nc(N)c2C#N)ccc1O`?
Six1-Eya2 blk: -15; RGS4 inhibitor: -2%; pAkt inh: inactive; CtBP-E1A blk: -6; GRP78 ERSR act: -6%

Results for COc1cccc(NC(=O)c2cccs2)c1 ?
Six1-Eya2 blk: 4; RGS4 inhibitor: -18%; pAkt inh: inactive; CtBP-E1A blk: 6; GRP78 ERSR act: 2%

How did O=S(=O)(c1ccc2ncccc2c1)N1CCN(c2nc(-c3cccs3)nc3ccccc23)CC1 do in these assays?
RGS4 inhibitor: -10%

What do the screens show for `Cc1cc(N(C)C)ccc1N=Nc1ccc(N)cc1`?
Six1-Eya2 blk: -77*; RGS4 inhibitor: -22%; pAkt inh: inactive; CtBP-E1A blk: -74*; GRP78 ERSR act: -1%

How did Cc1cccc(NC(=O)COC(=O)c2cccc3c2C(=O)c2ccccc2C3=O)c1C do in these assays?
Six1-Eya2 blk: -65*; RGS4 inhibitor: 4%; pAkt inh: inactive; CtBP-E1A blk: -6; GRP78 ERSR act: -5%

How did COc1cc(C(=O)N2CCN(C3CCCCC3)CC2)cc(OC)c1OC do in these assays?
Six1-Eya2 blk: 4; RGS4 inhibitor: -10%; pAkt inh: inactive; GRP78 ERSR act: -3%

Results for c1ccc2c(CCc3c[nH]c4ccccc34)ccnc2c1 ?
GRP78 ERSR act: -5%

Results for CCn1cc(C(=O)O)c(=O)c2cc(F)c(N/N=C/c3ccccc3)cc21 ?
Six1-Eya2 blk: inconclusive; RGS4 inhibitor: 21%; pAkt inh: inactive; CtBP-E1A blk: -74*; GRP78 ERSR act: -1%

How did COc1cc(C)c2sc3ccccc3c(=O)c2c1NCCN(C)C do in these assays?
Six1-Eya2 blk: -75*; pAkt inh: inactive; CtBP-E1A blk: -26; GRP78 ERSR act: -12%

What do the screens show for `COc1cccc(/C=N/NC(=O)c2cc(-c3ccccn3)nc3ccccc23)c1O`?
Six1-Eya2 blk: -75*; RGS4 inhibitor: inconclusive; pAkt inh: inactive; CtBP-E1A blk: -95*; GRP78 ERSR act: -6%

How did CC(=O)c1ccc(NC(=O)c2cccc(N3C(=O)c4ccccc4C3=O)c2)cc1 do in these assays?
Six1-Eya2 blk: 7; RGS4 inhibitor: -13%; pAkt inh: inactive; CtBP-E1A blk: -5; GRP78 ERSR act: -3%

What do the screens show for `Cc1cc(C(=O)OCC(=O)Nc2cccc(S(N)(=O)=O)c2)c(C)o1`?
Six1-Eya2 blk: -16; RGS4 inhibitor: 9%; pAkt inh: inactive; CtBP-E1A blk: -68*; GRP78 ERSR act: 0%

How did O=C(CCN1CCN(C(c2ccccc2)c2ccccc2)CC1)N/N=C/c1ccc(O)cc1O do in these assays?
Six1-Eya2 blk: -11; RGS4 inhibitor: 28%; pAkt inh: inactive; CtBP-E1A blk: -73*; GRP78 ERSR act: -4%

Results for CCn1cc(-c2cc(C(F)(F)F)n3nc(C(=O)O)cc3n2)c(C)n1 ?
Six1-Eya2 blk: -8; RGS4 inhibitor: -40%; pAkt inh: -112%*; CtBP-E1A blk: -19; GRP78 ERSR act: 11%

What do the screens show for `CCN1CCN(CCOc2ccccc2OCc2ccccc2)CC1`?
Six1-Eya2 blk: -7; RGS4 inhibitor: -20%[56.9 µM]; pAkt inh: inactive; GRP78 ERSR act: 0%

Results for Cc1ccc(C(=O)C[n+]2cccc3cccc(O)c32)cc1 ?
GRP78 ERSR act: -4%

Results for COc1ccc(/C=C/c2nc(C#N)c(NCc3ccc(C)cc3)o2)cc1OC ?
RGS4 inhibitor: 21%; GRP78 ERSR act: -1%

High-throughput results from PubChem BioAssay.
